Screens deposited in PubChem by National Center for Advancing Translational Sciences (NCATS).
In the library only some 11% were active in any assay of this set; here they are far more common.
PNC inhibitor = High Content Assay for Compounds that inhibit the Assembly of the Perinucleolar Compartment. PC3M PTB-GFP, PNC prevalence imaging, 16 h; active compounds read low. 3.1% of 140,000 active. activity change (PNC), negative = inhibition, % at 10 µM. AID 2417, 2010;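 active = readout at or below -70, meaning at least 70% loss of cells showing the perinucleolar compartment, a nuclear body marking cancer cells; inconclusive = readout between -30 and a set limit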
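Compounds are pinned in duplicate onto adhered PC3M cells stably expressing GFP-tagged PTB and incubated 16 h at 37 C. Cells are then fixed, nuclei stained with Hoechst, and PNC-positive cells counted.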
CBFb RUNX1 block = qHTS Assay for Compounds Blocking the Interaction Between CBF-beta and RUNX1 for the Treatment of Acute Myeloid Leukemia. AID 1477, 2009. AlphaScreen CBFb-His/RUNX1-biotin binding, biochemical. Runt-related transcription factor 1 (Homo sapiens) + Core-binding factor subunit beta …. 230,000 tested, under 10 active. Potency, µM (top dose mostly 59.8 µM), actives largely listed as inhibitors
Target sequence (Q01196 whole entry, looked up): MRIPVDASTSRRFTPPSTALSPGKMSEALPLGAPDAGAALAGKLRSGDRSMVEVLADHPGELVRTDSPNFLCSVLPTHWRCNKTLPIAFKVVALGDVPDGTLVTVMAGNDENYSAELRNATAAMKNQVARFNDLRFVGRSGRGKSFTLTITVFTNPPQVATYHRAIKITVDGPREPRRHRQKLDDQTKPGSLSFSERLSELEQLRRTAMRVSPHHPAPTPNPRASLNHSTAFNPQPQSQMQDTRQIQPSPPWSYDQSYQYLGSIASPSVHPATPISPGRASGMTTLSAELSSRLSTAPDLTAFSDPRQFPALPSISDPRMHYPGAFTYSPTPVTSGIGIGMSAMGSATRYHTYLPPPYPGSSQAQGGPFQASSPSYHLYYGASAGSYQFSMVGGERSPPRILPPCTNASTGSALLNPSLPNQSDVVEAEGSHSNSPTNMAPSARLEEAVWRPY
Target sequence (Q13951 whole entry, looked up): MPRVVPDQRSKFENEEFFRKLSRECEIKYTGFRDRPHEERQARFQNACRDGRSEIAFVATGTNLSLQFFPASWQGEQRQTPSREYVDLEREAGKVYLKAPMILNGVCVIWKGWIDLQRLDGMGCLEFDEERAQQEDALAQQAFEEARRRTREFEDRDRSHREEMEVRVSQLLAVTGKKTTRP
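AlphaScreen proximity signal reports loss of binding between His-tagged CBF-beta and biotin-labelled RUNX1, each at 30 nM. Proteins are pre-associated for 20 minutes, compounds added for 15 minutes, then beads for 90 minutes, all at ambient temperature.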
HTT cytoprotect = qHTS Multiplex Assay to Identify Dual Action Probes in a Cell Model of Huntington: Cytoprotection (ATP); PC12 HTT-Q103 induced, cytoprotection, ATP luminescence, 40 h; Potency, µM (highest dose often 56.4 µM), actives largely listed as activators; 0.14% of 230,000 active; also: nearly all actives have a fitted effect of over 45% in size
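Stable PC12 Q103-GFP cells in serum-supplemented, phenol red-free DMEM; induction by tebufenozide at 100 nM final; compound dose series; cell viability quantified luminescently from ATP.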
HPGD block = qHTS Assay for Inhibitors of HPGD (15-Hydroxyprostaglandin Dehydrogenase); 15-hydroxyprostaglandin dehydrogenase [NAD(+)] (Homo sapiens), P15428; purified HPGD, NADH fluorescence kinetic, PGE2 substrate; Potency, µM, hits mostly inhibitors; 4.3% of 150,000 active; AID 894, 2007; active = well fitted inhibition curve with a large enough effect, not every such curve was filed as active; inconclusive = small, poorly fitted or top-dose-only effect, or another doubt; inactive = no such curve, though single readings can be large or run the other way
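20 nM HPGD preincubated 15 min at room temperature with compound in 50 mM Tris-HCl pH 8, 0.01% Tween 20. Started with 1 mM NAD+ and 30 uM prostaglandin E2; NADH fluorescence (360/450 nm) read 5 times over 30-s intervals, last minus first.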
ALDH1A1 inh = qHTS Assay for Inhibitors of Aldehyde Dehydrogenase 1 (ALDH1A1); Purified ALDH1A1, NADH fluorescence, propionaldehyde substrate; Potency, µM (doses to about 75.3 µM), actives largely listed as inhibitors; 7.3% of 220,000 active; Aldehyde dehydrogenase 1A1 (Homo sapiens), P00352; active = well fitted inhibition curve with a large enough effect, not every such curve was filed as active; inconclusive = small, poorly fitted or top-dose-only effect, or another doubt; inactive = no such curve, though single readings can be large or run the other way
HttQ103 aggreg = qHTS Multiplex Assay to Identify Dual Action Probes in a Cell Model of Huntington: Aggregate Formation (GFP). 1.1% of 220,000 active. PC12 HttQ103-GFP aggregates, Acumen cytometry, 40 h. AID 1688, 2009. Potency, µM (series often up to 46.1 µM), actives largely listed as inhibitors; also: nearly all actives have a fitted effect of over 60% in size
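Read-out: GFP aggregate count by laser scanning cytometer (488 nm excitation, 500-530 nm emission, 1–25 µm objects >6 SD above background). Cells: PC12, inducible HTTex1-Q103-GFP, 100 nM tebufenozide; compounds titrated.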
Large screens that a line does not name were inactive. Unless noted, calls follow the shape of the dose curve; as a rule, active = well fitted curve in the direction sought with a large enough effect; inconclusive = small, poorly fitted or top-dose-only effect, or another doubt; inactive = no such curve, though single readings can be large; an effect the other way counts as inactive or inconclusive.

CC1CCN(c2c(NCc3ccc(C(=O)N4CCc5ccccc54)cc3)c(=O)c2=O)CC1	PNC inhibitor inconclusive, HPGD block 17.8µM, ALDH1A1 inh inconclusive
N#Cc1ccc(CN2CCC3(CC2)CCN(C(=O)c2ccco2)CC3)cc1	none (no result: PNC inhibitor, CBFb RUNX1 block, HttQ103 aggreg)
CC1(C)CC(=O)C2=C(C1)OC(N)=C(C#N)C2CCc1ccccc1 (centres undefined)	ALDH1A1 inh inconclusive
Cc1cc(NC(=O)Nc2cc(F)ccc2F)no1	none (no result: PNC inhibitor, HPGD block, ALDH1A1 inh)
O=C(O)Cc1ccc2c(c1)N(S(=O)(=O)c1cccc(C(F)(F)F)c1)CC(C(=O)O)O2 (centres undefined)	HPGD block inconclusive
CCCCNC(=O)CNC(=S)N(Cc1ccccc1F)C1CCCCC1	ALDH1A1 inh 22.4µM (no result: PNC inhibitor, HPGD block)
N/C(=N\OC(=O)Oc1ccccc1)c1cccc([N+](=O)[O-])c1	ALDH1A1 inh inconclusive
CC1CCN(C(=O)COc2cccc3c2CCN(Cc2ccccc2)C3=O)CC1	ALDH1A1 inh 28.2µM (no result: PNC inhibitor, HPGD block)
C=C(C)Cn1c(SCC#N)nc2ccccc2c1=O	ALDH1A1 inh 10µM
Cn1c(=O)c2c(nc(SCCN3CCOCC3)n2Cc2cccc3ccccc23)n(C)c1=O	ALDH1A1 inh 22µM
CC(C)(C)c1nc(S(=O)(=O)c2ccc(Cl)cc2)c(N2CCOCC2)o1	ALDH1A1 inh 18µM
O=C1c2cccc([N+](=O)[O-])c2C(=O)N1CCO	none (no result: PNC inhibitor, HPGD block)
CCc1c(O)nc(SCC(=O)Nc2ccccc2)n(-c2ccccc2)c1=O	none (no result: HPGD block)
Cc1cc(C)cc(N2C(=O)CC(Cn3nc(C)cc3C)C2=O)c1 (centres undefined)	none (no result: PNC inhibitor, HPGD block, ALDH1A1 inh)
COc1ccc(N)cc1-n1c(C)ccc1C	ALDH1A1 inh 14µM (no result: PNC inhibitor, HPGD block)
COc1ccc(-n2c(=O)c(-c3cc(F)cc(F)c3)nc3cnc(N(C)C)nc32)cc1	ALDH1A1 inh inconclusive (no result: PNC inhibitor, CBFb RUNX1 block, HPGD block, HttQ103 aggreg)
CC(C)CC1C(C#N)=C(N)Oc2n[nH]c(-c3ccccc3)c21 (centres undefined)	PNC inhibitor -100, ALDH1A1 inh inconclusive, HttQ103 aggreg inconclusive
O=C(O)CNC(=S)N(Cc1ccccc1F)C1CCCCC1	ALDH1A1 inh inconclusive (no result: PNC inhibitor, HPGD block)
CC(C)OC(=O)CSc1n[nH]c(-c2cccnc2)n1	HPGD block 16µM
O=C1CCCC(=O)C1CS(=O)(=O)c1ccccc1	ALDH1A1 inh 12.6µM (no result: PNC inhibitor, HPGD block)
c1csc(CCNc2ncnc3sc4c(c23)CCC4)c1	PNC inhibitor inconclusive, HPGD block inconclusive, HttQ103 aggreg 7.94µM
CCN(C(=O)CSc1cc(C)c2ccccc2n1)c1c(N)n(Cc2ccccc2)c(=O)[nH]c1=O	none (no result: PNC inhibitor, HPGD block)
Cc1cc(C(=O)NC(=S)Nc2ccccc2N2CCCC2)ccc1[N+](=O)[O-]	ALDH1A1 inh inconclusive (no result: CBFb RUNX1 block)
Cn1c(=O)n(C)c2cc(/C=C3/NC(=O)N(Cc4ccccc4)C3=O)ccc21	ALDH1A1 inh inconclusive, HttQ103 aggreg inconclusive
CCN1CCN(c2nc3c(c(=O)[nH]c(=O)n3C)n2CCSc2nc3ccccc3s2)CC1	none
CC[C@H](C)[C@H](NC(=O)[C@H](CO)NC(=O)[C@H](CC(N)=O)NC(=O)[C@H](CC(C)C)NC(=O)[C@H](Cc1ccc(O)cc1)NC(=O)[C@H](CCCCN)NC(=O)[C@H](CCCCN)NC(=O)[C@@H](NC(=O)[C@H](C)NC(=O)[C@H](CCSC)NC(=O)[C@H](CCC(N)=O)NC(=O)[C@H](CCCCN)NC(=O)[C@H](CCCNC(=N)N)NC(=O)[C@H](CC(C)C)NC(=O)[C@H](CCCNC(=N)N)NC(=O)[C@@H](NC(=O)[C@H](Cc1ccc(O)cc1)NC(=O)[C@H](CC(N)=O)NC(=O)[C@H](CC(=O)O)NC(=O)[C@@H](NC(=O)[C@H](Cc1ccccc1)NC(=O)[C@@H](NC(=O)[C@H](C)NC(=O)[C@H](CC(=O)O)NC(=O)[C@H](CO)NC(=O)[C@@H](N)Cc1cnc[nH]1)C(C)C)[C@@H](C)O)[C@@H](C)O)C(C)C)C(=O)N[C@@H](CC(C)C)C(=O)N[C@@H](CC(N)=O)C(N)=O	none (no result: PNC inhibitor, HTT cytoprotect, HPGD block, ALDH1A1 inh, HttQ103 aggreg)
CC1Cc2ccccc2N1C(=O)CNc1ccccc1N1CCCCC1 (centres undefined)	ALDH1A1 inh 13µM (no result: PNC inhibitor, HPGD block)
CC(=O)Nc1cccc(Oc2ccc3c(c2)C(=O)N(CCC(=O)O)C3=O)c1	HPGD block 25µM
Cc1cc2c(c(=O)n1Cc1ccccn1)C(c1ccc3c(c1)OCO3)C(C#N)=C(N)O2 (centres undefined)	ALDH1A1 inh 13µM
N#Cc1c(NC(=O)c2cc([N+](=O)[O-])ccc2N2CCOCC2)sc2c1CCCC2	HPGD block 28µM
